# Results reported in PubChem BioAssay (EPA / NIEHS).
# Inconclusive results are not listed. Calls of active or inactive are those of the source. How the source made its calls: active means hit-call score of the fitted dose curve at least 0.9, where 1 is the maximum; inconclusive means response in the unintended direction; inactive means score below 0.9.
# Key:
# [1] = target: human Peroxisome Proliferator-activated Receptor delta (PPARd), PPARD (gene 5467) (UniProt Q03181); assay: ATG_PPARd_TRANS: Attagene TRANS-FACTORIAL HepG2 Assay for human Peroxisome Proliferator-activated Receptor delta (PPARd) (AID 2283002)
# Chain of human Peroxisome Proliferator-activated Receptor delta (PPARd), PPARD (gene 5467) (Q03181 whole entry, looked up, the tested form may be a part): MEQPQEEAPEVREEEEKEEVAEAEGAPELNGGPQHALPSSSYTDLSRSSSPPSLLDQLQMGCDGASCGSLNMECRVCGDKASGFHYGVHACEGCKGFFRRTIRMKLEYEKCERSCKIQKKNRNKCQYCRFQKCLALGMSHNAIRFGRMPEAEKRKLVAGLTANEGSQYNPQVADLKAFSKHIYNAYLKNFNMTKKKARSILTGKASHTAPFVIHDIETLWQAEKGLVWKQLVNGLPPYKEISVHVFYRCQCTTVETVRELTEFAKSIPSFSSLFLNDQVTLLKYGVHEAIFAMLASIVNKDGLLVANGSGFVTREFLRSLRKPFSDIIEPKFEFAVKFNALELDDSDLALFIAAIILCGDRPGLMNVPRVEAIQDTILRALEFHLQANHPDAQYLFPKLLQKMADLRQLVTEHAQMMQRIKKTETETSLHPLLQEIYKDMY
# In short: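 Fluorescence from capillary electrophoresis of labelled RT-PCR reporter fragments gives the signal; DMSO sets baseline. Cells: HepG2 transiently carrying GAL4-UAS reporter units plus chimeric nuclear receptor-Gal4 proteins, exposed to chemicals for 24 h.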
# [2] = target: Peroxisome proliferator-activated receptor gamma (Homo sapiens) (UniProt P37231); assay: ATG_PPARg_TRANS: Attagene TRANS-FACTORIAL HepG2 Assay for human Peroxisome Proliferator-activated Receptor-gamma (PPARg) (AID 2283007)
# In short: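 Twenty-four hours after chemical dosing of transiently transfected HepG2 cells, isolated RNA was converted to cDNA, reporter sequences amplified and 6-FAM-labelled, then HpaI-digested and analysed by capillary electrophoresis. Signal increase against DMSO was fitted.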
# [3] = target: Nuclear receptor subfamily 1 group I member 2 (Homo sapiens) (UniProt O75469); assay: ATG_PXR_TRANS: Attagene TRANS-FACTORIAL HepG2 Assay for human Pregnane X Receptor (PXR) (AID 2283008)
# Chain of Nuclear receptor subfamily 1 group I member 2 (Homo sapiens) (O75469 whole entry, looked up, the tested form may be a part): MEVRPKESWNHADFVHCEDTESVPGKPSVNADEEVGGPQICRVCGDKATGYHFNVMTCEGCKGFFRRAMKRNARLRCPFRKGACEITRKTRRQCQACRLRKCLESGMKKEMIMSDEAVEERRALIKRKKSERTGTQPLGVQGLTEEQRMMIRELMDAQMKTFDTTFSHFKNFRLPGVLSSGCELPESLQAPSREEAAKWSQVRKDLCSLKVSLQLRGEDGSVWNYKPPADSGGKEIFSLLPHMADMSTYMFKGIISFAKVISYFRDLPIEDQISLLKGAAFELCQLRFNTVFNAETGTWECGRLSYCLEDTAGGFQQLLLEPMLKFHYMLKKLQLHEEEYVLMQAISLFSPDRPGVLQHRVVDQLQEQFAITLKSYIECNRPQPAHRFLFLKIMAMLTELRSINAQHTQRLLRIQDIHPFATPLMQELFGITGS
# In short: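 Trans-factorial format: exogenous NR-Gal4 fusion activity, not endogenous factor, in transfected human HepG2 liver cells. After 24 h dosing, RNA isolated, reverse-transcribed, amplified and resolved by capillary electrophoresis; induction scored versus DMSO.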
# [4] = target: human RAR-related Orphan Receptor beta (RORb), RORB (gene 6096) (UniProt Q92753); assay: ATG_RORb_TRANS: Attagene TRANS-FACTORIAL HepG2 Assay for human RAR-related Orphan Receptor beta (RORb) (AID 2283010)
# Chain of human RAR-related Orphan Receptor beta (RORb), RORB (gene 6096) (Q92753 whole entry, looked up, the tested form may be a part): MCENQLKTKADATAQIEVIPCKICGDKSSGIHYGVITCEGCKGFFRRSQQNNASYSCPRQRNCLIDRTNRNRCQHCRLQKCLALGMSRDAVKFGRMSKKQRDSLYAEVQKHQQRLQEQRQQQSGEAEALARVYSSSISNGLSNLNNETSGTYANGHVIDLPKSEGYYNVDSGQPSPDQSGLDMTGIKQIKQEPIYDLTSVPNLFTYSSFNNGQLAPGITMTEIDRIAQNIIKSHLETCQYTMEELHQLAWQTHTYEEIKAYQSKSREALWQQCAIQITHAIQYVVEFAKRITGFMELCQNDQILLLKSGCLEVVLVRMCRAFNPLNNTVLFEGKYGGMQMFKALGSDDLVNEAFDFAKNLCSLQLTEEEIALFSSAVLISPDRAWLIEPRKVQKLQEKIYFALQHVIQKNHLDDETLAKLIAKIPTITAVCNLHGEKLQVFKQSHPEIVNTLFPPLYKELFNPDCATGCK
# In short: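 Multiplexed transcription-factor reporter assay: HepG2 cells transiently carrying NR-Gal4/GAL4-UAS constructs, 24 h treatment, mRNA quantified by RT-PCR plus capillary electrophoresis fluorescence; activity scored as induction over DMSO.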
# [5] = target: human RAR-related Orphan Receptor gamma (RORg), RORC (gene 6097) (UniProt P51449); assay: ATG_RORg_TRANS: Attagene TRANS-FACTORIAL HepG2 Assay for human RAR-related Orphan Receptor gamma (RORg) (AID 2283011)
# Chain of human RAR-related Orphan Receptor gamma (RORg), RORC (gene 6097) (P51449 whole entry, looked up, the tested form may be a part): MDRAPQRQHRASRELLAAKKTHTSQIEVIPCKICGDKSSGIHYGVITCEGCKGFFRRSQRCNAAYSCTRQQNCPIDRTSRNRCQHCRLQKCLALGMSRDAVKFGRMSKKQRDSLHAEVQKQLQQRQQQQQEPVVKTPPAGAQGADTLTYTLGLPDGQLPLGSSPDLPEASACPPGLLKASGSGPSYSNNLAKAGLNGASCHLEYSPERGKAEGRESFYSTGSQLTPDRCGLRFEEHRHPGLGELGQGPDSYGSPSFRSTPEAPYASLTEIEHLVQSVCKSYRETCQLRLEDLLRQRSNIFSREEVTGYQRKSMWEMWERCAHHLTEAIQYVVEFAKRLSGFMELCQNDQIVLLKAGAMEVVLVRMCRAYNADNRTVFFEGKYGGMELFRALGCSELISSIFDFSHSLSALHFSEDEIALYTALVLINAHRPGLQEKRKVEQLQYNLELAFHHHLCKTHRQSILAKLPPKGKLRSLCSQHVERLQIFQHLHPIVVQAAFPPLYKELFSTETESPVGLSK
# In short: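 Activity is scored as increase in GAL4-UAS reporter mRNA over DMSO, detected by fluorescent RT-PCR and capillary electrophoresis in HepG2 cells transiently expressing a RORg-Gal4 chimera, 24 h after dosing.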
# [6] = target: Retinoic acid receptor RXR-alpha (Homo sapiens) (UniProt P19793); assay: ATG_RXRa_TRANS: Attagene TRANS-FACTORIAL HepG2 Assay for human Retinoid X Receptor alpha (RXRa) (AID 2283012)
# Chain of Retinoic acid receptor RXR-alpha (Homo sapiens) (P19793 whole entry, looked up, the tested form may be a part): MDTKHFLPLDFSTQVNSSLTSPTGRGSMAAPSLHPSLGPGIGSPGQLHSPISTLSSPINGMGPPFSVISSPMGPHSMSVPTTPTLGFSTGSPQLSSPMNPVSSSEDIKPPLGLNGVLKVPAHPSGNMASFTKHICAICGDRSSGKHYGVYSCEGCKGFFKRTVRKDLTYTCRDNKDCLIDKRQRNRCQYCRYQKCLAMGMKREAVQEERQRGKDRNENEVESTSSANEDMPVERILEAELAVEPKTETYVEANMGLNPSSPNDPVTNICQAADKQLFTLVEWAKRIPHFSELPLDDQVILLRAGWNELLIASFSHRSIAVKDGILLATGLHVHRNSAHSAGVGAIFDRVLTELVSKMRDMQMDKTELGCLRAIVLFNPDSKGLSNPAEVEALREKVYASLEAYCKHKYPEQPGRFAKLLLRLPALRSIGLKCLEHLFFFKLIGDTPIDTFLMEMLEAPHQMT
# In short: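 Chimeric NR-GAL4 trans-activation in HepG2, 24 h treatment; reporter transcripts quantified by fluorescence on capillary electrophoresis, analysed for upward change from DMSO.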
# [7] = target: human Retinoid X Receptor beta (RXRb), RXRB (gene 6257) (UniProt P28702); assay: ATG_RXRb_TRANS: Attagene TRANS-FACTORIAL HepG2 Assay for human Retinoid X Receptor beta (RXRb) (AID 2283013)
# Chain of human Retinoid X Receptor beta (RXRb), RXRB (gene 6257) (P28702 whole entry, looked up, the tested form may be a part): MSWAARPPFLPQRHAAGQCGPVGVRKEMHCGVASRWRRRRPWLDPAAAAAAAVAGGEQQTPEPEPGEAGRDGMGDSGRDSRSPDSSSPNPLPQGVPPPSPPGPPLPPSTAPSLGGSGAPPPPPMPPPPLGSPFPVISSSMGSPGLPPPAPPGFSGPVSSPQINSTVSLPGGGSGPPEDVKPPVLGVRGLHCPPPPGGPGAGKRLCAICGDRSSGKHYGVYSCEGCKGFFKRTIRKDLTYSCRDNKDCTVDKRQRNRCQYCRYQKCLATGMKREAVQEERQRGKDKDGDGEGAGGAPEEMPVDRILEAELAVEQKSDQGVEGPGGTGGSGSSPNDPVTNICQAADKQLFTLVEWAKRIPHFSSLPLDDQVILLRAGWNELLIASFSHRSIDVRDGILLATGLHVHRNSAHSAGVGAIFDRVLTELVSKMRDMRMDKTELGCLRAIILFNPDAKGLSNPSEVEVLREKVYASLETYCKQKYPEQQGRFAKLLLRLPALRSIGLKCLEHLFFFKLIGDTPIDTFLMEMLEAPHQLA
# In short: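 After a 24 h incubation with test chemical, transfected HepG2 cells carrying NR-Gal4 fusions and GAL4-UAS reporter transcription units yield RNA whose reporter cDNA is FAM-labelled, HpaI-cut and sized by capillary electrophoresis; increases over DMSO are scored.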
# [8] = target: human Thyroid Receptor alpha (THRa1), THRA (gene 7067) (UniProt P10827); assay: ATG_THRa1_TRANS: Attagene TRANS-FACTORIAL HepG2 Assay for human Thyroid Receptor alpha (THRa1) (AID 2283014)
# Chain of human Thyroid Receptor alpha (THRa1), THRA (gene 7067) (P10827 whole entry, looked up, the tested form may be a part): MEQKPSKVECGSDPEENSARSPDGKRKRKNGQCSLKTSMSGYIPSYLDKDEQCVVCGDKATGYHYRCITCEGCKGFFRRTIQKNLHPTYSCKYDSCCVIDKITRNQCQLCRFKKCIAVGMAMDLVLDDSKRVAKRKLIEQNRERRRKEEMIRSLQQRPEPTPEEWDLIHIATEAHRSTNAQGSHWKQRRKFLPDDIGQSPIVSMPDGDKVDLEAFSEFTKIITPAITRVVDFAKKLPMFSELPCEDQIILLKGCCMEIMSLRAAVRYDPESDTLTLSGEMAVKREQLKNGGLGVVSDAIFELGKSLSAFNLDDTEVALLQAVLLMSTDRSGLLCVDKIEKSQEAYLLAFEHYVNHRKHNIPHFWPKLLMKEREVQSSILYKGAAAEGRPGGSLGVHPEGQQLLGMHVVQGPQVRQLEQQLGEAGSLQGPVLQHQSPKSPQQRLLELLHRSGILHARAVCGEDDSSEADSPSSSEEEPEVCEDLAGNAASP
# In short: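 First, HepG2 cells receive multiple GAL4-UAS reporter units and the chimeric receptor. They are then dosed for 24 h, after which RNA is reverse-transcribed, amplified, labelled, HpaI-cut and sized by capillary electrophoresis; gain relative to DMSO is scored.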
# [9] = target: human Retinoic Acid Receptor gamma (RARg), RARG (gene 5916) (UniProt P13631); assay: ATG_RARg_TRANS: Attagene TRANS-FACTORIAL HepG2 Assay for human Retinoic Acid Receptor gamma (RARg) (AID 2283009)
# Chain of human Retinoic Acid Receptor gamma (RARg), RARG (gene 5916) (P13631 whole entry, looked up, the tested form may be a part): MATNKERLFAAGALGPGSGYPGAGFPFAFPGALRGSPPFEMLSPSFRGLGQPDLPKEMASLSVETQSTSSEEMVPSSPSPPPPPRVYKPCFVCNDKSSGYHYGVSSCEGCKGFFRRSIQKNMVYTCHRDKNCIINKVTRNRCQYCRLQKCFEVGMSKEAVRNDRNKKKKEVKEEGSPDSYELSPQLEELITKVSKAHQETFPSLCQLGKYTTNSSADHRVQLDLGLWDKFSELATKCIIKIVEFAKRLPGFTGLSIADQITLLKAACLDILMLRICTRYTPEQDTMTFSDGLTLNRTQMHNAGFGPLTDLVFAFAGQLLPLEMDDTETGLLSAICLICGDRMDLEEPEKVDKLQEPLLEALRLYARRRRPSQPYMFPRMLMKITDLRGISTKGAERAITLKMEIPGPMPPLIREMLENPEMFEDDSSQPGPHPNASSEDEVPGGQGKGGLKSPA
# In short: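 Gain-of-signal relative to DMSO is reported from fluorescent capillary electrophoresis of RT-PCR reporter products. These came from HepG2 cells expressing transfected RARg-GAL4 chimeras with UAS reporters, harvested 24 h after dosing.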
# [10] = target: human Retinoic Acid Receptor beta (RARb), RARB (gene 5915) (UniProt P10826); assay: ATG_RARb_TRANS: Attagene TRANS-FACTORIAL HepG2 Assay for human Retinoic Acid Receptor beta (AID 2283004)
# Chain of human Retinoic Acid Receptor beta (RARb), RARB (gene 5915) (P10826 whole entry, looked up, the tested form may be a part): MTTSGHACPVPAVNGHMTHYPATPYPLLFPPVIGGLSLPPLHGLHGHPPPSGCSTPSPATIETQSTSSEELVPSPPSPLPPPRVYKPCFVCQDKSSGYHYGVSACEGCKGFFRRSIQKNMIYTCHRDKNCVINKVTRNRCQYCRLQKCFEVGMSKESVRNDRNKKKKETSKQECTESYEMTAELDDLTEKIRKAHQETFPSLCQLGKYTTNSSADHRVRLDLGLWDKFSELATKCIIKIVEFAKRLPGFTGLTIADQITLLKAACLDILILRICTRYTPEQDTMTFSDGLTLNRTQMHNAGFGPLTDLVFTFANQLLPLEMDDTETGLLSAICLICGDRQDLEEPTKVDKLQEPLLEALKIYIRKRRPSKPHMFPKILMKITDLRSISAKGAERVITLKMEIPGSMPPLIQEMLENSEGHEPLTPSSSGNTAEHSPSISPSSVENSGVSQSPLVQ
# In short: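 HepG2, transient MRTU transfection, NR–Gal4 chimera, 24 h treatment; RT-PCR plus CE fluorescence detection of reporter mRNA; gain of signal vs DMSO.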
# [11] = target: Retinoic acid receptor alpha (Homo sapiens) (UniProt P10276); assay: ATG_RARa_TRANS: Attagene TRANS-FACTORIAL HepG2 Assay for human Retinoic Acid Receptor alpha (RARa) (AID 2283005)
# Chain of Retinoic acid receptor alpha (Homo sapiens) (P10276 whole entry, looked up, the tested form may be a part): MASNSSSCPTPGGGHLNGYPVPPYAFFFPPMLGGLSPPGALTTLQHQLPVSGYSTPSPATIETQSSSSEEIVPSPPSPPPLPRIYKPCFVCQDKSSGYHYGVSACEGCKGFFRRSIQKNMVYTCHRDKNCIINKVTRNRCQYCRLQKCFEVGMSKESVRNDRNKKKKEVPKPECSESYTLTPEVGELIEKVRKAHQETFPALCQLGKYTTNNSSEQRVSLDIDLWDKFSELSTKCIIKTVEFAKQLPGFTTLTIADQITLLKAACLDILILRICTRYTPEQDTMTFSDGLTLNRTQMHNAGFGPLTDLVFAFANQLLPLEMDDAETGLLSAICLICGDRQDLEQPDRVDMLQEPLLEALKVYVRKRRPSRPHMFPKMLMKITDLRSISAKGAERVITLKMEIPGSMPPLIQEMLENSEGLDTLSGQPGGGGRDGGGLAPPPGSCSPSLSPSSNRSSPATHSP
# In short: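 HepG2 transiently transfected with multiplex GAL4-UAS reporter units including a human RARa–GAL4 chimera; 24 h compound exposure. Reporter mRNA quantified by RT-PCR, 6-FAM labeling and capillary electrophoresis; gain of signal versus DMSO.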
compound,measurement,setting,value
CCCCCCCCSCc1cc(C)c(O)c(CSCCCCCCCC)c1,outcome,[1],inactive
same,outcome,[2],inactive
same,outcome,[3],inactive
same,outcome,[4],inactive
same,outcome,[5],inactive
same,outcome,[6],inactive
same,outcome,[7],inactive
CC(=O)c1ccc(O)cc1,outcome,[1],inactive
same,outcome,[2],inactive
same,outcome,[4],inactive
same,outcome,[5],inactive
same,outcome,[6],inactive
same,outcome,[7],inactive
same,outcome,[8],inactive
c1coc(CNc2ncnc3nc[nH]c23)c1,outcome,[1],inactive
same,outcome,[2],inactive
same,outcome,[4],inactive
same,outcome,[5],inactive
same,outcome,[6],inactive
CCCCCCCCCCOC(=O)c1ccccc1C(=O)OCCCCCCCC,outcome,[1],inactive
same,outcome,[2],inactive
same,outcome,[3],inactive
same,outcome,[8],inactive
CC(C)COC(=O)c1ccccc1O,outcome,[1],inactive
same,outcome,[2],inactive
same,outcome,[3],inactive
same,outcome,[5],inactive
same,outcome,[6],inactive
same,outcome,[7],inactive
O=C1Cc2ccccc2C1,outcome,[1],inactive
same,outcome,[2],inactive
same,AC50,[3],27.9 µM (active)
same,outcome,[5],inactive
same,outcome,[6],inactive
same,outcome,[7],inactive
CCCCOCCOC(=O)c1ccccc1C(=O)OCCOCCCC,outcome,[1],inactive
same,AC50,[2],27.5 µM (active)
same,outcome,[9],inactive
same,outcome,[6],inactive
same,outcome,[7],inactive
NC(=O)c1cccnc1,outcome,[1],inactive
same,outcome,[2],inactive
same,outcome,[5],inactive
same,outcome,[6],inactive
Brc1cc(Br)cc(Br)c1,outcome,[1],inactive
same,outcome,[2],inactive
same,outcome,[3],inactive
same,outcome,[5],inactive
same,outcome,[6],inactive
same,AC50,[7],59.7 µM (active)
same,outcome,[8],inactive
CCC(C)(C)c1cc(O)c(C(C)(C)CC)cc1O,outcome,[1],inactive
same,outcome,[2],inactive
same,AC50,[3],7.37 µM (active)
same,outcome,[6],inactive
same,AC50,[7],59.9 µM (active)
same,outcome,[8],inactive
C=C1CC[C@H]2O[C@]2(C)CC[C@@H]2[C@@H]1CC2(C)C,outcome,[1],inactive
same,outcome,[2],inactive
same,outcome,[3],inactive
same,outcome,[4],inactive
same,outcome,[6],inactive
same,AC50,[7],100 µM (active)
same,outcome,[8],inactive
Cc1cc(N)n(-c2ccccc2)n1,outcome,[1],inactive
same,outcome,[2],inactive
same,outcome,[3],inactive
same,outcome,[4],inactive
same,outcome,[5],inactive
same,outcome,[7],inactive
same,outcome,[8],inactive
CC(C)(O)CCc1ccccc1,outcome,[1],inactive
same,outcome,[2],inactive
same,outcome,[3],inactive
same,outcome,[4],inactive
same,outcome,[5],inactive
same,outcome,[7],inactive
C=C(C)C(=O)OCCC[Si](OC)(OC)OC,outcome,[10],inactive
same,outcome,[3],inactive
same,outcome,[4],inactive
same,outcome,[5],inactive
same,outcome,[6],inactive
same,outcome,[8],inactive
C=CC(=O)OCCCCCC,outcome,[1],inactive
same,outcome,[3],inactive
same,outcome,[6],inactive
same,outcome,[8],inactive
CC(CO)(CO)[N+](=O)[O-],outcome,[1],inactive
same,outcome,[6],inactive
same,outcome,[7],inactive
O=C1CCC(=O)N1,outcome,[1],inactive
same,outcome,[5],inactive
same,outcome,[6],inactive
CCOC(=O)C(=O)OCC,outcome,[1],inactive
same,outcome,[4],inactive
CC(C)COC(=O)c1ccccc1,outcome,[10],inactive
same,outcome,[3],inactive
same,outcome,[4],inactive
CCC(C)(C)C1CCC(OC)CC1 (centres undefined),outcome,[1],inactive
same,outcome,[2],inactive
same,outcome,[7],inactive
same,outcome,[8],inactive
COc1ccc2[nH]cc(CCNC(C)=O)c2c1,outcome,[1],inactive
same,outcome,[2],inactive
same,outcome,[7],inactive
same,outcome,[8],inactive
O=C(O)c1cccc(Cl)n1,outcome,[10],inactive
same,outcome,[3],inactive
same,outcome,[6],inactive
same,outcome,[7],inactive
same,outcome,[8],inactive
CCC(C)(C)C1CCC(=O)CC1,outcome,[10],inactive
same,outcome,[11],inactive
same,outcome,[2],inactive
same,outcome,[9],inactive
same,outcome,[5],inactive
same,outcome,[6],inactive
same,AC50,[7],50.6 µM (active)
CC(C)(C)c1cc(CCC(=O)OCCSCCOC(=O)CCc2cc(C(C)(C)C)c(O)c(C(C)(C)C)c2)cc(C(C)(C)C)c1O,outcome,[1],inactive
same,outcome,[3],inactive
same,outcome,[4],inactive
same,outcome,[5],inactive
same,outcome,[6],inactive
same,AC50,[7],33.9 µM (active)
same,outcome,[8],inactive
O=c1cc[nH]cc1,outcome,[1],inactive
same,outcome,[4],inactive
same,outcome,[5],inactive
same,outcome,[6],inactive
same,outcome,[7],inactive
CC(C)C(=O)c1ccccc1,outcome,[10],inactive
same,outcome,[11],inactive
same,outcome,[9],inactive
same,outcome,[4],inactive
same,outcome,[6],inactive
same,outcome,[7],inactive
O=C(O)c1ccc(C(=O)O)c(C(=O)O)c1,outcome,[1],inactive
same,outcome,[6],inactive
same,outcome,[7],inactive
same,outcome,[8],inactive
CCCCCCCCOC(C)=O,outcome,[1],inactive
same,outcome,[2],inactive
same,outcome,[6],inactive
same,outcome,[7],inactive
O=S1(=O)CC=CC1,outcome,[1],inactive
same,outcome,[4],inactive
same,outcome,[5],inactive
same,outcome,[6],inactive
FC(F)(F)c1ccc(Cl)c(Cl)c1,outcome,[1],inactive
same,outcome,[4],inactive
same,outcome,[6],inactive
Nc1cc([N+](=O)[O-])ccc1C(=O)O,outcome,[10],inactive
same,outcome,[11],inactive
same,outcome,[2],inactive
same,outcome,[3],inactive
same,outcome,[9],inactive
same,outcome,[4],inactive
same,outcome,[5],inactive
same,outcome,[6],inactive
CCCCCCCCOC(=O)c1ccc(O)cc1,outcome,[11],inactive
same,outcome,[3],inactive
same,outcome,[9],inactive
same,outcome,[4],inactive
same,AC50,[7],11.1 µM (active)
CC(=O)C1C(=O)C=C(C)OC1=O (centres undefined),outcome,[10],inactive
same,outcome,[11],inactive
same,outcome,[9],inactive
same,outcome,[5],inactive
same,outcome,[6],inactive
same,outcome,[8],inactive
C=C(C)C(=O)OCCN(C)C,outcome,[2],inactive
same,outcome,[3],inactive
same,outcome,[9],inactive
O=C1OCc2ccccc21,outcome,[1],inactive
same,outcome,[5],inactive
same,outcome,[6],inactive
O=[N+]([O-])c1cc(N(CCO)CCO)ccc1NCCO,outcome,[1],inactive
same,outcome,[6],inactive
same,outcome,[7],inactive
CCCO,outcome,[10],inactive
same,outcome,[11],inactive
same,outcome,[3],inactive
same,outcome,[9],inactive
same,outcome,[5],inactive
CC(=O)N(C)C,outcome,[1],inactive
same,outcome,[3],inactive
CCC(=O)OC/C=C(\C)CCC=C(C)C,outcome,[1],inactive
same,outcome,[2],inactive
same,outcome,[5],inactive
same,outcome,[8],inactive
CC(C)(O)C(=O)c1ccc(OCCO)cc1,outcome,[1],inactive
same,outcome,[3],inactive
same,outcome,[5],inactive
same,outcome,[6],inactive
C=C/C(C)=C/C/C=C(\C)CCC=C(C)C,outcome,[1],inactive
same,AC50,[3],6.85 µM (active)
same,outcome,[7],inactive
C1CCCNCC1,outcome,[1],inactive
same,outcome,[2],inactive
same,outcome,[5],inactive
same,outcome,[8],inactive
O=C(O)c1ccccc1O,outcome,[11],inactive
same,outcome,[2],inactive
same,outcome,[5],inactive
same,outcome,[6],inactive
Cc1cccc(C)c1,outcome,[1],inactive
same,outcome,[2],inactive
same,outcome,[8],inactive
COc1ccc(N)c(C)c1,outcome,[1],inactive
same,outcome,[3],inactive
same,outcome,[6],inactive
same,outcome,[7],inactive
same,AC50,[8],73.2 µM (active)
[Na+],outcome,[1],inactive
same,outcome,[7],inactive
C=CC(C)CCCC(C)(C)O (centres undefined),outcome,[1],inactive
same,outcome,[5],inactive
same,outcome,[6],inactive
